Results filed as inconclusive are left out. Calls of active or inactive are those of the source. Rule for the calls: active = hit-call score of the fitted dose curve at least 0.9, where 1 is the maximum; inconclusive = response in the unintended direction; inactive = score below 0.9.

Results on 17 compounds are retold here after PubChem BioAssay (EPA / NIEHS).

The test is described as follows: TOX21_p53_BLA_p5_viability: Viability Assessment in the Tox21 HCT-116 p53 Agonism Beta-lactamase Assay, Phase 5 (AID 2283600). The method, boiled down: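 Viability is taken from cellular ATP content, measured by luciferase luminescence in the same wells after the beta-lactamase ratio read. Cells are seeded at 4000 per well and exposed to DMSO-dissolved compounds, diluted 217-fold, for 16 h.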
Take `CCN(CC)CCNC(=O)COc1ccc(OC)cc1`: the result was inactive.

`CCCOC(=O)c1ccccc1O`: the compound was called inactive.

For `O=C(O)COc1ccccc1/C=N/NC(=O)c1ccncc1`, the compound was classed as inactive.

For the compound `Cc1cc(C)cc([N+](=O)[O-])c1`, the outcome was inactive.

In the case of `O=C(O)CP(=O)(O)O`, the outcome was inactive.

`CS(=O)(=O)c1ccc([C@@H](O)[C@@H](COC(=O)CN)NC(=O)C(Cl)Cl)cc1`: the compound was classed as inactive.

As to `CC(=O)c1ccc(Cl)c(Cl)c1Cl`, the call was inactive.

Turning to `CC(C)NC[C@@H](O)COc1cccc2ccccc12`, the result was inactive.

`OCCOc1ccc(OCCO)cc1`: the result was inactive.

For `CCOc1ccc(S(=O)(=O)O)c2cccnc12`, the compound was called inactive.

Consider `O=[N+]([O-])c1ccc(Oc2ccc([N+](=O)[O-])cc2)cc1`, for which the compound was classed as inactive.

For `Cc1ccc(/C(=C\CN2CCCC2)c2ccccn2)cc1`, the call was inactive.

`Cc1cc(O)ccc1O`: the call was inactive.

As to `CC(C)c1ncc([N+](=O)[O-])n1C`, the result was inactive.

For the compound `Cc1cc(=O)c(C(=O)N[C@@H](C(=O)N[C@@H]2C(=O)N3C(C(=O)O)=C(CSc4nnnn4C)CS[C@H]23)c2ccc(O)cc2)c[nH]1`, the call was inactive.

Turning to `C[C@]12CC[C@@H]3c4ccc(OC(=O)c5ccccc5)cc4CC[C@H]3[C@@H]1CC[C@@H]2O`, the call was inactive.

Consider `CCCCOC(=O)C(=O)Nc1cccc(-c2nn[nH]n2)c1`, for which the compound was classed as inactive.
